Most compounds without a hit are left out; they make up all but 2.7% or so of the library.
IDE inh: inhibitors of human insulin-degrading enzyme in cells. P14735. HEK cells, FAbetaB cleavage, fluorescence polarization. 320,000 compounds, 0.41% hits. AID 434962. inhibition, % at 5.59 µM;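 active = percent inhibition above the average of all tested compounds plus 3 SD, set per screening campaign, cut at about 16% in these data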;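 also: IDE supplied by intact live HEK cells; FP after avidin binding of uncleaved biotin substrate so inhibition keeps polarization high; 0% = DMSO wells and 100% = 60 µM reference IDE inhibitor Ii1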
Target sequence (P14735 whole entry, looked up): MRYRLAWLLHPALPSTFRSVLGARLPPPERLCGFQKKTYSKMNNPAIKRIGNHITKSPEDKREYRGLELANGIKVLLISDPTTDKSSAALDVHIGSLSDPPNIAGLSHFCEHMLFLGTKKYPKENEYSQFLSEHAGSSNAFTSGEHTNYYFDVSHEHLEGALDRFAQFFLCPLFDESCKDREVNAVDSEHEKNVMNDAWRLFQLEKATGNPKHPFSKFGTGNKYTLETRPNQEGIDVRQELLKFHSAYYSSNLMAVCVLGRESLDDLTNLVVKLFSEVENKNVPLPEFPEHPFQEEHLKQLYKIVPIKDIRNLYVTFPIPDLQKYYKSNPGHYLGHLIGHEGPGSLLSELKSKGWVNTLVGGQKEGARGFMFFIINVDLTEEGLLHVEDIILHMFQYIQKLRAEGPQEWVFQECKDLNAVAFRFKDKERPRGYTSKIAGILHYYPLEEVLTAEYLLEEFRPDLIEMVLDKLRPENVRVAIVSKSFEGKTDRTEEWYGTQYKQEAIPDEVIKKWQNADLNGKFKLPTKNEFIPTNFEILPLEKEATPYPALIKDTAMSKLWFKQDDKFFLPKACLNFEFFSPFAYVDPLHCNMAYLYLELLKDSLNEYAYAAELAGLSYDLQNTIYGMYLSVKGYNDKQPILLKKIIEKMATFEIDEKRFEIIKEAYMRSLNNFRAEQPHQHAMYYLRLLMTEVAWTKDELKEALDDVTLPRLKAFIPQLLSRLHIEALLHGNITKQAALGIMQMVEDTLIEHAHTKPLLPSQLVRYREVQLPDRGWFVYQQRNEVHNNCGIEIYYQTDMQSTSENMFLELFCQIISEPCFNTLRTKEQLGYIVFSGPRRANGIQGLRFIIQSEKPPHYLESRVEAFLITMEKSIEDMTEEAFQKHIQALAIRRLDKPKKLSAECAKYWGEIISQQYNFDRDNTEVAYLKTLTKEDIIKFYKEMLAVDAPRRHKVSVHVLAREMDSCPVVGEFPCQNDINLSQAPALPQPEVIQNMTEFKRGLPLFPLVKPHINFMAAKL
CHT PAM: allosterically activates the human high affinity choline transporter. CHT-expressing cells, membrane potential dye, choline EC20; active compounds read high; LV-AA mutant CHT in HEK293 cells. B-score at 10 µM. 310,000 compounds, 0.49% hits;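 active = initial fluorescence not abnormally high and integrated response B-score, plate-corrected, over 3 SD above library mean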
ANO1 activ: activators or potentiators of mouse TMEM16A chloride channel; Q8BHY3; HEK293 TMEM16A/YFP-H148Q/I152L, iodide quench fluorescence; active compounds read low; B-score at 10 µM; 340,000 compounds, 0.3% hits;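 active = fluorescence-ratio B-score plate-corrected deviation score at least 3 library SD below zero, with starting fluorescence score within 5 deviations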;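 also: channel opened by trigger with iodide after compound preincubation; score built on the fluorescence ratio of max minus min over baseline; more negative score means more quench and so TMEM16A activation or potentiation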
IDE cell activ: boosts human insulin-degrading enzyme activity in HEK cells. FAbeta-B cleavage, fluorescence polarization; 0% vehicle, 100% cell-free pure enzyme wells. P14735. activation, % at 5.96 µM. 340,000 compounds, 0.073% hits;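 active = activation above the mean of all tested compounds plus 3 SD, set per screening campaign, cut at about 17% in these data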
CHT block: inhibits the human high affinity choline transporter; B-score at 10 µM; CHT-expressing cells, membrane potential dye, choline response; active compounds read low; 310,000 compounds, 0.86% hits; AID 488975; Q9GZV3;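 active = B-score over 3 SD under the library average, and starting fluorescence ratio not unusually high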;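 also: choline stimulus applied at its EC90 after an EC20 pre-addition; B-score computed on integrated fluorescence ratio after choline addition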
ANO1 block: blocks the mouse calcium-activated chloride channel TMEM16A. normalized B-score (activity score, 25-100; higher = stronger inhibition) at 10 µM. AID 588511. 310,000 compounds, 1.2% hits. HEK293 TMEM16A/YFP iodide influx fluorescence, ionomycin. Q8BHY3;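 active = ratio plate-corrected score three or more library SD toward inhibition, starting fluorescence score within five deviations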;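 also: score derived from kinetic fluorescence span divided by baseline fluorescence per well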
TMEM16A reconf: re-confirmation of mouse TMEM16A chloride channel inhibitors | HEK293 TMEM16A/YFP-H148Q, iodide quench fluorescence; ionomycin added to raise cell calcium | AID 652189 | 2,300 compounds, 39% hits | inhibition, % at 10 µM | shares compounds with ANO1 block;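 active = mean duplicate percent inhibition, scaled so buffer wells are 0 and the reference blocker 100, over three buffer SD above buffer mean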
HEK293 Ca mobil: alters calcium mobilization in TMEM16A HEK293 cells, counter-screen. TMEM16A/YFP HEK293, Fluo4 calcium mobilization. AID 652231. shares compounds with ANO1 block. 2,300 compounds, 2% hits. calcium response (% of ionomycin), % at 10 µM;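 active = duplicate-averaged calcium signal over 20% of the ionomycin maximum, relative to buffer baseline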;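 also: each well's signal is peak minus trough fluorescence divided by its pre-addition baseline; 0% = buffer wells and 100% = ionomycin wells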
YFP-HEK293 quench: parental YFP-HEK293 iodide quench counter-screen activity; shares compounds with ANO1 block; ionomycin; YFP ratio F(max-min)/F0 at 10 µM; 2,300 tested, under 10 active;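 active = yellow fluorescent protein signal ratio exceeding the buffer control mean by over 5 SD of those controls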;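 also: ratio is mean of duplicate wells from kinetic YFP trace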
ClC-1 rat inh: rat ClC-1 inhibition, TMEM16A specificity screen. 2,300 tested, under 10 active. AID 652236. ratio percent, % at 10 µM. CHO ClC-1-YFP, iodide influx fluorescence quench; iodide control reads 0, buffer control 100. shares compounds with ANO1 block;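 active = duplicate-mean ratio percent above the mean of iodide-only control wells, which defines zero, plus 5 of their SD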;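 also: higher percent means stronger block of ClC-1 iodide influx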
* marks the source's active call; other numbers are inactive results; ! = not confirmed by another sample.

For Cc1ccc(OCCSc2ncnc3nc[nH]c23)cc1 the results were IDE inh 4, CHT PAM inactive, ANO1 activ inactive, IDE cell activ 1, CHT block inactive, ANO1 block 25*, TMEM16A reconf inactive, HEK293 Ca mobil inactive, YFP-HEK293 quench -1.1 and ClC-1 rat inh -12.
Screening Cc1ccc(CS(=O)(=O)c2cn(CC(=O)Nc3ccon3)c3ccccc23)cc1 returned IDE inh 1, CHT PAM inactive, ANO1 activ inactive, IDE cell activ 1, CHT block inactive and ANO1 block inactive.
Clc1ccc(-c2nsc(N3CCOCC3)n2)c(Cl)c1 was read as IDE inh 4, CHT PAM inactive, ANO1 activ inactive, IDE cell activ 2, CHT block inactive and ANO1 block inactive.
Cc1ccc(C(=O)N2CCN(S(=O)(=O)c3ccc(Br)cc3)CC2)o1 was read as IDE inh -2, CHT PAM inactive, ANO1 activ inactive, IDE cell activ 0, CHT block inactive and ANO1 block inactive.
CC(C)NC(=O)CSc1ccccc1C(=O)NNC(=O)Cn1ccc(C(F)(F)F)n1 was read as IDE inh 2, CHT PAM inactive, ANO1 activ inactive, IDE cell activ 10, CHT block inactive and ANO1 block inactive.
Screening CC1CCCC(NC(=O)CSc2ncccn2)C1C (centres undefined) returned IDE inh 0, ANO1 activ inactive and IDE cell activ -4.
O=C(COc1ccccc1)OCC(=O)c1ccc(S(=O)(=O)N2CCCCC2)cc1 was read as IDE inh 0, ANO1 activ inactive and IDE cell activ 0.
For CCc1nonc1NC(=O)c1oc2ccc(F)cc2c1C the results were IDE inh -10, CHT PAM inactive, ANO1 activ inactive, IDE cell activ 0, CHT block inactive and ANO1 block inactive.
COC(=O)c1ccc(NC(=O)CCN2CCCCC2)cc1 was read as IDE inh 0, CHT PAM inactive, ANO1 activ inactive, IDE cell activ 1, CHT block inactive, ANO1 block 25*!, TMEM16A reconf inactive, HEK293 Ca mobil inactive, YFP-HEK293 quench -0.89 and ClC-1 rat inh -22.
C=CC(C)(C)O[C@@H]1O[C@H](CO)[C@@H](O)[C@H](O)[C@H]1O was read as IDE inh 10, ANO1 activ inactive and IDE cell activ -1.
CN1Cc2c(N3CCOCC3)nc3sc(C(=O)c4ccc(Br)cc4)c(N)c3c2CC1(C)C was read as IDE inh 1, CHT PAM inactive, ANO1 activ inactive, CHT block inactive and ANO1 block inactive.
For COc1ccc(Cc2nc(-c3ccc(-n4cccc4)cc3)no2)cc1OC the results were IDE inh 0, CHT PAM inactive, ANO1 activ inactive, IDE cell activ -5, CHT block inactive, ANO1 block 100*, TMEM16A reconf inactive, HEK293 Ca mobil inactive, YFP-HEK293 quench -1.2 and ClC-1 rat inh 0.
Screening COc1ccc(-c2cn3c(C)c(C(=O)N4CCN(c5ccc(F)cc5)CC4)sc3n2)cc1 returned IDE inh 1, CHT PAM inactive, ANO1 activ inactive, IDE cell activ 3, CHT block inactive and ANO1 block inactive.

Screens: PubChem, several laboratories
